# From PubChem BioAssay AID1210 (NMMLSC, 2008)
# Active and inactive are the calls of the source.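 The calls were made as follows: active = blocks over 70% of labeled estradiol binding at 10 µM, or over a set limit at 100 nM; inactive = the rest.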
# Molecular target: Estrogen receptor beta (Homo sapiens) (UniProt Q92731)
# Assay: ERbeta ligand binders by competition, primary screen, cell-based, Cos7 ERbeta-GFP, flow cytometry (AID 1210);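 also: 0% = DMSO vehicle wells and 100% = complete loss of labeled estradiol signal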
# Conditions: fluorescent estrogen binding, stronger effect = higher value
# [1] = ligand binding inhibition, at 0.1 µM
# Sequence of Estrogen receptor beta (Homo sapiens) (Q92731 whole entry, looked up): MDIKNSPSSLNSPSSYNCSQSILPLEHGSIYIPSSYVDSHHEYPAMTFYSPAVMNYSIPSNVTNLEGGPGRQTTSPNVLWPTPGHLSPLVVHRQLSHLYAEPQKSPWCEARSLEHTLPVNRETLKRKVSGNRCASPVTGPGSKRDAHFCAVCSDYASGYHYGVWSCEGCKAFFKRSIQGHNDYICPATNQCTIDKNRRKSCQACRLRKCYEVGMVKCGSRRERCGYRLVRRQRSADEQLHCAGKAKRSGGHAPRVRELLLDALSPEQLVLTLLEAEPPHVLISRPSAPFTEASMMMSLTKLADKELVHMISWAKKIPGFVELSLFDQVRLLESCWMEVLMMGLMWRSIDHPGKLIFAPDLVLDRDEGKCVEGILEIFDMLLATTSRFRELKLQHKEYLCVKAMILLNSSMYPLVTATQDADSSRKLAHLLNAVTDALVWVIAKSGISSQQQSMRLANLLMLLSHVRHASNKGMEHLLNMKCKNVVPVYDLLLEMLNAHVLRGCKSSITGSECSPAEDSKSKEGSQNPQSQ
SMILES,inhibition (at 10 µM),inhibition [1] [%]
N=c1c(C(=O)NCc2ccc(F)cc2)cc2c(=O)n3ccccc3nc2n1Cc1cccnc1,30% (inactive),34
O=C1CC(=O)N2N=C(c3ccc([N+](=O)[O-])cc3)SC2=N1,45% (inactive),19
Cc1ccc2nc(/C(C#N)=C\c3ccc(N4CCCCC4)c([N+](=O)[O-])c3)[nH]c2c1,15% (inactive),6
O=C(Nc1ccc2oc(-c3ccccc3F)nc2c1)c1cncc(Br)c1,63% (inactive),25
COc1ccc(-c2nnc(SCC(=O)/C(C#N)=C(\C)N)o2)cc1,36% (inactive),13
C/C(N)=C(/C#N)C(=O)CSc1nnc(-c2ccc(OC(F)F)cc2)o1,37% (inactive),23
CCc1nc2sc3ccccc3c(=O)c2c(=O)n1Cc1ccco1,46% (active),66
O=C1NCCCC2c3cc(O)c4ccccc4c3OC12N1CCCCC1 (stereo unspecified),56% (inactive),27
COc1ccc(C(Nc2ccccn2)c2oc(CO)cc(=O)c2O)cc1 (stereo unspecified),75% (active),40
O=c1[nH]cnc2c1sc1nc3c(c(-c4ccc(Cl)cc4)c12)CCC3,51% (inactive),19
COc1ccc(C2CC(=O)Nc3ccccc3S2(=O)=O)cc1OC (stereo unspecified),5% (inactive),20
CCOC(=O)C1CCCN(C(=O)c2cc3ncc(Br)cn3n2)C1 (stereo unspecified),0% (inactive),26
O=C(COC(=O)CCOc1ccccc1)NCc1ccco1,54% (inactive),37
COc1ccc2nc3oc(C(=O)N4CCN(c5cccc(C(F)(F)F)c5)CC4)cc3cc2c1,24% (inactive),47
Nc1ccc2nc(-c3ccc(Cl)cc3)[nH]c2c1,42% (inactive),16
Nc1ccc2nc(-c3cccs3)[nH]c2c1,50% (inactive),34
COC(=O)c1c(NC(=O)Cc2cccs2)sc2c1CCCC2,41% (inactive),18
COc1ccccc1-c1nnc2n1N=C(c1ccc(O)c(O)c1)CS2,69% (inactive),21
CCn1c(=NC(=O)c2ccc(N3C(=O)CCC3=O)cc2)sc2c(OC)ccc(OC)c21,64% (inactive),57
COc1ccc(C2C=C(c3ccc(Cl)cc3)Nc3nc(NC(C)=O)nn32)cc1 (stereo unspecified),16% (inactive),21
COc1ccc2c(c1)c1nc3ccccc3nc1n2CCCN1C(=O)c2ccccc2C1=O,49% (inactive),18
Oc1ccc(N=Cc2ccc(O)c(O)c2)cc1,34% (inactive),20

SMILES,inhibition (at 10 µM),inhibition [1] [%]
CC(C)(C)NC(=O)c1ccc2c(c1)C1C3CCC(C3)C1C(c1ccccc1)N2 (stereo unspecified),3% (inactive),64
CC(=O)N1c2ccc(Cl)cc2C2C=CCC2C1c1cccc2ccccc12 (stereo unspecified),51% (inactive),6
O=C(Cc1coc2cc3c(cc12)CCC3)OCc1cc(=O)n2c(n1)sc1ccccc12,56% (inactive),14
CC(C)CC(=O)Nc1ccc(C(=O)COc2ccc(-c3nnco3)cc2)cc1,44% (inactive),49
Cc1ccc(C(=O)ONc2ccc(N=NC(=O)c3ccccc3O)cc2)cc1,58% (inactive),28
CCOC(=O)C1CCCN(C(=O)c2ccc(CS(=O)(=O)c3ccc(C)cc3)o2)C1 (stereo unspecified),55% (inactive),21
COC(=O)c1ccc(CC(=O)c2c(C)cc(O)cc2O)o1,62% (inactive),22
Clc1ccc2nc(-c3ccccn3)c(Nc3ccc4c(c3)OCO4)n2c1,60% (inactive),2
CC(=O)Nc1nonc1-c1nc2ccccc2n1N(C(C)=O)C(C)=O,35% (active),70
O=C(COC(=O)CC1CCCC1)Nc1cc2c(cc1Cl)C(=O)c1ccccc1C2=O,47% (inactive),15
Cc1cc(-c2nnc3sc(-c4ccc(Cl)cc4Cl)nn23)n[nH]1,32% (inactive),38
C/C(N)=C(/C#N)C(=O)CSc1nnc(Cc2ccccc2F)n1N,22% (inactive),7
CCOc1ccccc1N1CSC2=C(C#N)C(c3c(OC)ccc4ccccc34)CC(=O)N2C1 (stereo unspecified),35% (inactive),28
Cc1nnc(NC(=O)CSc2nc3c(c(=O)n2CCc2ccccc2)SC(C)C3)s1 (stereo unspecified),45% (inactive),34
O=C(c1cccs1)N1N=C(c2ccccc2)CC1c1ccc(O)cc1 (stereo unspecified),69% (inactive),23
Cc1cc(C(=O)O)ccc1-n1c(C)ccc1C,69% (inactive),49
Nc1ccc(-n2cnc3cc([N+](=O)[O-])ccc32)cc1,34% (inactive),12
COCCCn1c(Cc2csc(Nc3cccc(Cl)c3)n2)nnc1SCC(=O)OC1CCCCC1,11% (inactive),29
O=C(Nc1cccc(-c2cnc3ccccc3n2)c1)c1cccc(NC(=O)c2ccco2)c1,58% (inactive),43
CCOC(=O)N1CCN(c2ccc(O)cc2)CC1,45% (inactive),34
COc1ccc(C2Nc3ccccc3C(=O)N2Cc2ccccc2)cc1Cn1nnc2ccccc21 (stereo unspecified),38% (inactive),45
